Experimental data as given in ChEMBL document CHEMBL4513146, “CO-ADD screening of Karazin Kharkiv National University (Ukraine) compounds”.
Entries with a potency or affinity are not part of this list.

Tests used:
[1] = system: Klebsiella pneumoniae; settings: Concentration 32 ug.mL-1;; ASSAY_TEST Inhibition of Bacterial Growth; detection method Absorption (OD600); MEDIA CAMHB; plate type 384well; NBS; CORNING #3640; time 18 hr
[2] = system: Candida albicans; settings: Concentration 32 ug.mL-1; ASSAY_TEST Inhibition of Fungal Growth; detection method Absorption (OD530)
[3] = system: Cryptococcus neoformans; settings: Concentration 32 ug.mL-1; ASSAY_TEST Inhibition of Fungal Growth; detection method Resazurin; Absorption (OD600-OD570); plate type 384well; NBS; CORNING #3640

SMILES	Inhibition [1] [%]	Inhibition [2] [%]	Inhibition [3] [%]
CCOc1ccc(-n2ccn3c(SCC(=O)Nc4ccc(CC)cc4)nnc3c2=O)cc1	16.87	2.31	-18.11
Cc1cc2nn(CC(=O)Nc3cc(F)ccc3C)c(=O)n2c(Nc2ccc(C)c(F)c2)n1	11.43	3.99	-7.37
CC(C)c1ccc(NC(=O)Cn2nc3c(N4CCCCC4)nccn3c2=O)cc1	10.38	4.27	-12.25
O=C(Cn1nc2ccc(SC3CCCCC3)nn2c1=O)Nc1ccc(F)c(F)c1	13.05	13.65	-16.79
CCOc1ccccc1NC(=O)Cn1nc2c(Oc3ccccc3)nccn2c1=O	5.91	2.77	-10.21
CCc1ccccc1NC(=O)Cn1nc2c(Sc3ccc(C)cc3C)nccn2c1=O	5.69	0.47	-23.87
Cc1ccc(Cl)cc1NC(=O)CSc1nnc2ccc(C(=O)Nc3cccc(F)c3)cn12	3.53	4.15	-1.38
COc1ccc(NC(=O)Cn2nc3c4cc(-c5ccc(C)cc5)nn4ccn3c2=O)cc1	-1.42	-0.28	-12.53
CC(C)c1ccc(NC(=O)Cn2nc3c(Sc4ccccc4)nccn3c2=O)cc1	-10.24	23.16	-7.48
Cc1ccc(NC(=O)Cn2nc3ccc(SC(C)(C)C)nn3c2=O)cc1C	8.45	5.53	-7.37
COc1cccc(-n2ccn3c(SCC(=O)Nc4ccc5c(c4)OCCO5)nnc3c2=O)c1	14.27	3.13	-26.1
